Screening data (PubChem)
Cruzain Triton: blocks cruzain activity in presence of Triton detergent. P25779. purified cruzain, Z-FR-AMC fluorescence, 0.01% Triton. Potency, µM, inactives show max response, negative = inhibition, most hits filed as inhibitors. 0.43% of 200,000 active;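 further: plate controls were neutral wells for no effect and buffer without enzyme for full effect; nearly all actives have a fitted effect of over 40% in size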
Target sequence (P25779 123-467 limits assumed): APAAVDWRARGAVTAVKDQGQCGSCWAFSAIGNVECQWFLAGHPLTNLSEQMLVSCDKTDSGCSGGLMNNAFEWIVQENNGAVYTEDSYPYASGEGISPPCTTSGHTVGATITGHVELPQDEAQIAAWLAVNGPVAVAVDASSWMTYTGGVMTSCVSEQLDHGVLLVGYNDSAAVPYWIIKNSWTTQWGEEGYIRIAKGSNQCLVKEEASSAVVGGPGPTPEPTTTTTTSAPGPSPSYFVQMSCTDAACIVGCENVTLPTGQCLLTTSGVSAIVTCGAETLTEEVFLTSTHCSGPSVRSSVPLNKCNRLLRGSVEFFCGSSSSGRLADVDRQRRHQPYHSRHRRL
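Sodium acetate buffer (100 mM, pH 5.5) containing 5 mM DTT and 0.01% Triton X-100 hosted 1.5 nM cruzain and test compound for 15 min at room temperature. Cleavage of 2 uM Z-FR-AMC was then tracked by fluorescence.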
NS1 function inh: inhibitors of influenza NS1 protein function; AID 2326; 0.4% of 270,000 active; Potency, µM (doses to about 46.1 µM), without a hit: at the top dose activity, positive = more growth; calls by dose curve; further: actives are rising curves; nearly all actives have a fitted effect of over 50% in size
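Growth recovery, yeast-based: influenza A NS1 expressed in S. cerevisiae causes slow growth, and suppressors are detected by OD600. The parent strain without NS1 is used as positive control.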
Cruzain noTriton: blocks cruzain activity in detergent-free assay; purified cruzain, Z-FR-AMC fluorescence, no detergent; Potency, µM, for inactives: max response, negative = inhibition, most hits filed as inhibitors; 2.3% of 200,000 active; AID 1476;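 further: plate controls were enzyme without inhibitor for no effect and buffer without enzyme for full effect; nearly all actives have a fitted effect of over 40% in size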
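Purified cruzain at 1.5 nM, pre-incubated 15 min with compound at room temperature in 100 mM sodium acetate pH 5.5, 5 mM DTT, 0.00005% Triton X-100. Reaction started with 2 uM Z-FR-AMC; AMC fluorescence increase over 60 s gives rate.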
Numbers without * were called inactive; ? = inconclusive; nt = no result shown; ! = a repeat was not active; [ ] = dose if it differs, or a comment. This is one part of a sample in which hits are shown more often than they occur. Unless noted, the call rests on the fitted dose curve; in most records, active means well fitted curve in the direction sought with a large enough effect; inconclusive means small, poorly fitted or top-dose-only effect, or another doubt; inactive means no such curve, though single readings can be large; an effect the other way counts as inactive or inconclusive. Potency means the concentration at half of the fitted maximal effect.

SMILES	Cruzain Triton	NS1 function inh	Cruzain noTriton
CN1C(=O)C(=O)N(CC(=O)N2CCc3ccccc32)C1=O	3.1%	8.3%	-12.5%
O=C(c1ccc2c(c1)N(Cc1ccccc1F)C(=O)c1ccccc1S2(=O)=O)N1CCc2ccccc21	-0.5%	nt	2.7%
CCCOc1ccc(-c2nnn(CC(=O)c3c[nH]c4ccccc34)n2)cc1	1.9%	8.2%	7.94µM*
COc1ccccc1[C@H]1C(c2cccc(Cl)c2)=NN(c2ccccc2)[C@@H]1CO	0.4%	nt	?
CN1CCN(CCCNC(=O)CCCOc2cc(=O)n(C)c3ccccc23)CC1	4.4%	-12.7%	-6.9%
Cc1ccc(C(=O)c2c(N)c(-c3nc(-c4ccc5c(c4)OCO5)cs3)c3ccccn23)cc1C	-3.9%	nt	1.58µM*
CCC(C(=O)NCc1ccc2c(c1)CCN2C(=O)c1ccc(F)cc1)c1ccccc1 (stereo not given)	-0.6%	nt	10.9%
CCCCc1c(O)c2ccccc2n(CCCC)c1=O	-4.5%	-40.0%	-1.7%
O=[N+]([O-])c1ccc(NCCO)c(OCCO)c1	-5.8%	nt	-3.3%
O=C1OCCN1C(=O)[C@H]1[C@H](c2ccc(F)cc2)C(c2cccc(Cl)c2)=NN1c1ccccc1	-3.9%	nt	20µM*
O=C(CCN1CCCC1Cc1ccccc1)c1ccc2c(c1)OCCO2 (stereo not given)	25.1µM*	-221.8%	20µM*
COc1ccccc1NS(=O)(=O)c1cccc2cccnc12	-5.0%	0.1%	6.0%
COC(=O)c1ccccc1C[C@]1(C(=O)OC)C=C[C@H](C)[C@@H](c2ccccc2)N1C(=O)C(F)(F)F	-0.2%	nt	-0.4%
CC(C)(C)Nc1oc(-c2ccccc2)nc1-c1ccccc1F	2.6%	nt	-10.8%
O=C1OCCN1C(=O)[C@H]1[C@H](c2ccc(Cl)cc2)C(c2cccc(Cl)c2)=NN1c1ccccc1	-13.6%	?	17.8µM*
CC(C)C(=O)Nc1sc2c(c1-c1nc3ccccc3[nH]1)CCCC2	-1.0%	2.0%	20µM*
COc1ccc(C2CC(c3ccccc3)=NN2c2ccc(/C=N/NC(=O)c3ccncc3)cc2)cc1 (stereo not given)	-2.7%	0.7%	-21.5%
CCOc1ccc(CCNC(=O)c2cc3cccc4c3n2CCS4)cc1	-10.4%	nt	-29.5%
Cc1sc2nc(SCc3nc4ccccc4[nH]3)n(Cc3ccco3)c(=O)c2c1C	-2.2%	9.1%	31.6µM*
COc1ccc(/C=N/NC(=O)CCSc2nc3ccccc3s2)cc1OC	-9.5%	-5.6%	?
O=C(O)[C@@H](O)[C@@H](O)[C@@H](O)[C@@H](O)c1nc2ccccc2s1	-3.9%	-32.1%	-1.1%
COC(=O)c1ccc(Oc2coc3cc(OCc4ccc([N+](=O)[O-])cc4)ccc3c2=O)cc1	-5.2%	-4.9%	10µM*
Cc1ccc(-c2nc(N)n(S(C)(=O)=O)n2)cc1	2.9%	8.1%	-5.6%
Cc1cccc2cc(C(c3nnnn3CC3CCCO3)N3CCc4ccccc4C3)c(=O)[nH]c12 (stereo not given)	-2.4%	-4.4%	8.2%
COc1cc(OC)cc(C(=O)Nc2ccc3nc(N4CCC(C)CC4)cc(C)c3c2)c1	-21.0%	nt	?
SMILES	Cruzain Triton	NS1 function inh	Cruzain noTriton
O=[N+]([O-])c1cccc(-c2ccc(C(=S)N3CCN(c4ccc(F)cc4)CC3)o2)c1	-23.9%	1.3%	25.1µM*
COc1ccc2c(c1)O[C@@H](c1ccc3c(c1)OCO3)[C@H](OC(=O)NCc1ccc3c(c1)OCO3)C2=O	-1.4%	nt	-5.7%
C=C1C(=O)C=C2CN(C(=O)c3ccccc3)[C@@](Cc3ccc(OC)cc3)(C(=O)OC)[C@@H]12	-1.5%	nt	1.2%
CCN1CCc2c(sc(N)c2C#N)C1	-2.8%	1.1%	-5.4%
COc1ccc(-c2cc3ccccc3oc2=O)cc1NC(=O)c1ccc(Br)o1	-21.0%	-25.2%	25.1µM*
COCC(=O)Nc1ccc(N2CCN(c3ccccc3)CC2)c(F)c1	nt	0.5%	nt
CCNc1ncc2nc(C)c(=O)n(C3CC3)c2n1	-1.3%	nt	-12.2%
O=C1[C@@H]2[C@@H](C(=O)N1c1ccc(OCc3ccccc3)cc1)[C@@H]1c3ccccc3[C@@H]2[n+]2ccccc21	0.9%	10.3%	-5.6%
Cc1cccc(C2=NN(c3ccccc3)[C@H](CO)[C@H]2c2ccc(F)cc2)c1	-13.2%	nt	?
COc1ccc(C(=O)Nc2ccc(NC(=O)c3cccs3)cc2)cc1[N+](=O)[O-]	2.7%	-2.2%	-15.7%
COc1ccc(S(=O)(=O)N(CC(=O)NN=C2CCN(C)CC2)c2ccc(C)cc2)cc1OC	nt	27.1%	nt
O=C1C2C3c4ccccc4C(c4ccccc43)[C@@H]2C(=O)N1c1nc(-c2ccccc2)cs1 (stereo not given in full)	-4.2%	17.7%	12.6µM*
COC(=O)[C@H]1O[C@@H](c2cc(OC)c(C)c(OC)c2OCc2ccccc2)[C@H](C)[C@H]2O[C@@]12C	7.5%	nt	2.3%
C=C(C(=O)C(C)(C)O)C(O)c1ccc([N+](=O)[O-])cc1 (stereo not given)	4.6%	nt	-11.1%
O=C(C(Cc1ccccc1)N1C(=O)C2C3C=CC(C3)C2C1=O)N1CCCCCC1 (stereo not given)	-0.5%	6.3%	15.9%
COc1ccc(OC)c(CCNC(=O)c2cc3cccc4c3n2CC(C)S4)c1 (stereo not given)	-9.9%	nt	-28.8%
CN(C)CCC(=O)N1c2ccccc2Sc2ccc(C(F)(F)F)cc21	nt	-6.7%	nt
O=C(O)c1ccccc1NS(=O)(=O)c1cccc2cccnc12	8.1%	2.5%	0.9%
N#Cc1cccc(-c2ccc3ncnc(NCc4ccccc4)c3c2)c1	-7.3%	nt	-9.6%
COc1ccc(C2=C(C)C(=O)N(Cc3ccc(C(=O)NC(C)c4ccccc4)cc3)S2(=O)=O)cc1 (stereo not given)	-10.2%	nt	15.8µM*
Cc1ccc(-c2nnc(Nc3ccc(Cl)c(Cl)c3)c3ccccc23)cc1S(=O)(=O)N(C)C	-2.8%	nt	6.31µM*
CCCOc1ccc(CNC(=O)CCCN2C(=O)CSc3c2c(C)nn3-c2ccccc2)cc1	-8.3%	nt	?
Cc1ccc(NC(=O)Cn2cc3c(n2)CCCCC3)cc1	-1.4%	nt	-7.2%
O=C1C2C3C=CC(C3=C(c3ccccc3)c3ccccc3)C2C(=O)N1Cc1ccccc1 (stereo not given)	2.6%	15.5%	20µM*
Oc1c(C=C2N=c3ccccc3=N2)sc(=S)n1C1CCCCC1	-3.8%	2.4%	12.6µM*!
SMILES	Cruzain Triton	NS1 function inh	Cruzain noTriton
CCN(Cc1ccccc1)C(=O)Cn1c(=O)n(Cc2ccccc2)c(=O)c2c1c1cc(OC)ccc1n2C	1.1%	nt	-8.7%
CCc1cccc(CC)c1NC(=O)C1SC(=Nc2ccccc2C)C(c2nc3ccccc3s2)=C1N (stereo not given)	2.0%	25.6%	6.31µM*
COCC(=O)Nc1ccc(Nc2ccccc2)cc1	4.7%	?	25.1µM*
COc1ccc(-c2cccc(NS(=O)(=O)c3cc(C)c(Cl)cc3C)c2)nn1	-1.6%	nt	-27.4%
CC(C)c1ccc(Nc2sc(C(=O)c3ccccc3)c(N)c2S(=O)(=O)c2ccccc2)cc1	-0.2%	nt	3.98µM*
CC(=O)N1CCN(CC(=O)c2ccc(Br)cc2)CC1	-1.5%	-62.9%	6.4%
COc1cccc(OC)c1C(=O)Nc1nc2c(s1)CCc1ccccc1-2	0.1%	nt	6.7%
Cc1ccc(-c2nnc(SCC(=O)NC3CCCC3)nc2-c2ccc(C)cc2)cc1	?	nt	12.6µM*
C=Cc1ccc(C=C)cc1	7.5%	nt	14.5%
O=[N+]([O-])c1cc(/C=N\Nc2nccs2)ccc1O	17.8µM*	-64.3%	31.6µM*
C[C@H]1C(c2ccccc2)=NN(c2ccccc2)[C@@H]1CO	1.7%	nt	-26.5%
COc1ccc(NC(=O)/C(C#N)=C/c2ccc(OCc3ccccc3F)cc2)cc1	-0.9%	-32.8%	3.98µM*
